Experimental data published in PubChem BioAssay (NCI).
This is part of a sample that, as a whole, favours compounds with a hit. Of some 83,000 tested, about 20% had one in any assay.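 96-well plates, one dose, 48 hours. Percent growth reported; active if below 10.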 Unmarked numbers belong to inactive results. Activity calls are given as the source filed them.

tested on: U251 CNS; assay: NCI-60 one-dose screen, 48 h (100 = growth as untreated, 0 = no growth, -100 = all killed); conditions: 10 µM
Protocol: Growth inhibition of the U251 human tumor cell line is measured as a screen for anti-cancer activity. Cells are grown in 96 well plates and exposed to the test compound for 48 hours. Compounds are tested at a single concentration, which is 10^-5 M for most compounds. The reported endpoint is percent growth (GI% or GIPRCNT), where numbers from 0 - 100% represent growth inhibition, and numbers from -100% - 0 represent cell death. For example, a value of 40 represents 60% growth inhibition. A value of 0 means no net growth occurred over the course of the experiment. A value of -40 indicates 40% of cells at the beginning of the experiment died by the end of the experiment. A value of -100 means all cells are dead at the end of the experiment.
NCI-60 Human Tumor Cell Lines Screen was performed using the standard one-dose NCI protocol, which is described in more detail at https://dtp.cancer.gov/discovery_development/nci-60/default.htm.
Compounds with GIPRCNT values below 10 were considered active. Activity score was based on GIPRCNT using the following formula: […]
Score is 0 for GIPRCNT values of 100 or above, 50 for GIPRCNT values of 0, and 100 for GIPRCNT values of -100.

Compound	growth
Cc1ccc(C)c(S(=O)(=O)NC2c3ccccc3Oc3ccccc32)c1	92.1%
CC(C)C(C)C(N)C(=O)O (stereo not given)	103%
CCOC(=O)[C@@H]1[C@H](c2ccccc2)[C@H]([N+](=O)[O-])[C@H](c2cn(-c3ccccc3)nc2C)N1Cc1ccccc1	51.2%
CC(C)C[C@H](NC(=O)CCn1ccc2ccccc2c1=O)B(O)O	68.2%
O=[N+]([O-])c1ccc(-c2nc(Cl)c3c(n2)CCCC3)o1	78.6%
O=NN(CCCl)C(=O)Nc1ccc(NC(=O)N(CCCl)N=O)cc1	55.7%
COc1cccc(C(=O)NNc2nc(N3CCN(C4CCCCC4)CC3)nc(N3CCN(C(c4ccccc4)c4ccccc4)CC3)n2)c1	32.6%
CCN(CCCNC(=O)Cc1cc(=O)oc2cc(N(C)C)ccc12)CCNc1ccnc2cc(Cl)ccc12	58.9%
O=C(N/N=C/c1ccccc1O)c1ccccc1	27.6%
CC(=O)OC1Oc2ccccc2-c2oc(=O)c(-c3cc(=O)oc4cc(O)ccc34)cc21 (stereo not given)	89.6%
C=CCOc1ccc2c(c1)CC[C@@H]1[C@@H]2CC[C@]2(C)C(=O)/C(=N/O)C[C@@H]12	68.8%
CCCCCCCCCCCCCCCC(=O)N1CCN(C)CC1	78.7%
CCOC(=S)Sc1ccc([N+](=O)[O-])cc1[N+](=O)[O-]	90.4%
COc1ccc(-c2[nH]ncc2-c2cc(OC)c(OC)c(OC)c2)cc1	6.25% (active)
C(=C\c1nc2ccccc2s1)/c1ccc(N2CCOCC2)s1	67.6%
O=S(=O)(NC1c2ccccc2Oc2ccccc21)c1cc(Cl)ccc1Cl	95.7%
Cc1nc(N)sc1Sc1nc2ccc(Cl)cc2c(=O)n1-c1ccc(Oc2ccccc2)cc1	77.2%
CCc1ccc(-c2nnc(COc3ccc(-c4nc5cc(Cl)c(Cl)cc5[nH]4)cc3OC)o2)cc1	29.1%
CCSc1nc2c([nH]1)c(=O)n(C)c(=S)n2C	105%
Cc1ccccc1[P+](Cc1ccccc1)(c1ccccc1)c1ccccc1	12.1%

Compound	growth
COc1cc(CSc2nc3ccc(Cl)cc3c(=O)n2-c2ccccc2)cc(OC)c1OC	88.6%
CN(C)Cc1cccs1	95.9%
Cc1ccc(-c2cc(C(=O)Nc3ccc(S(=O)(=O)N4CCCCC4)cc3)[nH]n2)c(O)c1	39.3%
Oc1ccc(Cn2cc3c(c2-c2ccccc2)CCc2cnoc2-3)cc1	88.9%
O=NN(CC(=O)N/N=C/C=C\c1ccccc1)CC(=O)N/N=C/C=C/c1ccccc1	89%
O=S(=O)(NCl)c1ccccc1	95.9%
COc1ccccc1NC1=C(N2CCCCC2)C(=O)c2ccccc2C1=O	84.5%
CCCC(C)c1ccc(OCCCCCCN2CCNCC2)cc1 (stereo not given)	-2.39% (active)
COc1cc(OC)cc(N2CCN(C(=O)Nc3nc4cc(F)ccc4nc3OC)CC2)c1	17.5%
CS(=O)(=O)Nc1ccc(Nc2c3ccccc3nc3cc(Cl)ccc23)cc1	19.9%
NC(=O)C12C(=O)NC(=O)C1(C(=O)O)C21CCCC1 (stereo not given)	102%
COc1cc(/C=C/C(=O)c2cc(-c3ccc(F)cc3)ccc2O)cc(OC)c1OC	79.9%
COc1ccc(-c2nc3sc(-c4ccccc4)c(-c4ccccc4)n3c2/C=C/c2ccc(F)cc2)cc1	99.3%
O=C(c1ccccc1)C(Nc1ccccc1)c1ccccc1 (stereo not given)	89.6%
COC(=O)[C@]12CC[C@@H](C)[C@H](C)[C@@H]1C1=CC[C@@H]3[C@@]4(C)CC(=O)[C@H](O)[C@@](C)(CO)[C@@H]4C(=O)C[C@@]3(C)[C@]1(C)CC2	-43.5% (active)
COc1cc(-c2cc(/C=C/C(C)=O)[nH]n2)cc(OC)c1OC	56.6%
Cn1cnc([N+](=O)[O-])c1Sc1nnc(-c2ccccc2)c(-c2ccccc2)n1	77.7%
COc1ccc(C(=O)/C=C/c2cc(-c3ccc(OC)c(OC)c3)n[nH]2)cc1OC	-94.5% (active)
CCOc1nc(-c2ccccc2)cc2c(O)c(C(=O)N/N=C/c3ccc(OC)cc3)[nH]c(=O)c12	100%
C[C@]12CC[C@H]3[C@@H](CC=C4C[C@@H](O)CC[C@@]43C)[C@@H]1CC[C@@H]2C(=O)C/C=N/O	83.8%
